From PubChem BioAssay (EPA / NIEHS) come the findings set out here.

The source made the active and inactive calls. The calls were made as follows: active = hit-call score of the fitted dose curve at least 0.9, where 1 is the maximum; inactive = score below 0.9.

Assay [1] deals with Nuclear respiratory factor 1 (Homo sapiens) (UniProt Q16656). The assay can be described thus: ATG_NRF1_CIS: Attagene CIS-FACTORIAL HepG2 Assay for human Nuclear Respiratory Factor 1 (NRF1) Orphan Gene (AID 2282987). Conditions: HepG2 NRF1 cis-element reporter, Attagene multiplex; actives raise or lower the signal. An outline of the steps:
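Using DMSO as baseline, gain- or loss-of-signal was fitted for reporter mRNA levels in HepG2 cells transiently transfected with cis-regulated reporter units. Samples were taken 24 h after dosing and read by RT-PCR with capillary electrophoresis.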

The nature of assay [2]: ATG_NFI_CIS: Attagene CIS-FACTORIAL HepG2 Assay for human Nuclear Factor I (NFI) (AID 2282989). Particulars: HepG2 cis-regulatory reporter, NFI response element transcription; actives raise or lower the signal. An outline of the steps:
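After transient transfection of HepG2 with cis-promoter reporter constructs and 24 h dosing, RNA is reverse-transcribed, amplified, 6-FAM end-labelled and HpaI-digested before capillary analysis. Bidirectional curve fitting against DMSO.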

Assay [3] concerns the target Myc proto-oncogene protein (Homo sapiens) (UniProt P01106). As to the kind of experiment: ATG_Myc_CIS: Attagene CIS-FACTORIAL HepG2 Assay for human Myelocytomatosis (Myc) Proto-Oncogene Transcription Factor (AID 2282990). Particulars: HepG2, Attagene cis-reporter transcription factor activity; actives raise or lower the signal. An outline of the steps: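 Cells of the HepG2 human liver line bear multiple cis-driven reporter transcription units. Reporter mRNA after 24 h exposure is reverse-transcribed, amplified, labelled and resolved by capillary electrophoresis, with gain- or loss-of-signal fitting relative to DMSO.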

Assay [4] in a line: ATG_NF_kB_CIS: Attagene CIS-FACTORIAL HepG2 Assay for human Nuclear Factor Kappa B (NF-kB) (AID 2282991). Particulars: HepG2 Attagene cis-factorial NF-kB reporter mRNA; actives raise or lower the signal. An outline of the steps:
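Endpoint from a 52-component multiplexed HepG2 reporter panel: cis-regulated transcription units transiently transfected, 24 h dosing, reporter mRNA quantified by RT-PCR and capillary electrophoresis, scored as increase or decrease against DMSO.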

The nature of assay [5]: ATG_NRF2_ARE_CIS: Attagene CIS-FACTORIAL HepG2 Assay for human Nuclear Factor Erythroid 2 Related Factor 2 (NFR2) response to Antioxidant Response Elements (ARE) (AID 2282992). Conditions: HepG2 Attagene ARE/NRF2 reporter, transcription factor activity; actives raise or lower the signal. An outline of the steps:
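Multiplexed reporter mRNA profiling in HepG2 after a 24 h chemical exposure. Curves fitted in both directions relative to DMSO negative control.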

Assay [6] is described as follows: ATG_Oct_MLP_CIS: Attagene CIS-FACTORIAL HepG2 Assay for human Octamer-Binding Transcription Factor (Oct) (AID 2282993). Conditions: HepG2 Attagene cis-factorial Oct reporter, mRNA; actives raise or lower the signal. An outline of the steps:
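Cells of the HepG2 line express promoter-controlled reporter sequences whose mRNA levels, after 24 h treatment, are measured by RT-PCR and capillary electrophoresis. Increases and decreases are scored relative to DMSO.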

The target in assay [7] is Cellular tumor antigen p53 (Homo sapiens) (UniProt P04637). The assay can be described thus: ATG_p53_CIS: Attagene CIS-FACTORIAL HepG2 Assay for human p53 Transcription Factor (AID 2282994). Conditions: HepG2 p53 cis-element reporter, Attagene mRNA; actives raise or lower the signal. An outline of the steps: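 Multiplexed reporter mRNA assay in human HepG2 liver cells; cis-regulated units report endogenous factor activity. Values come from bidirectional curve fitting against DMSO negative control after 24 h treatment.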
Sequence of Cellular tumor antigen p53 (Homo sapiens) (P04637 whole entry, looked up): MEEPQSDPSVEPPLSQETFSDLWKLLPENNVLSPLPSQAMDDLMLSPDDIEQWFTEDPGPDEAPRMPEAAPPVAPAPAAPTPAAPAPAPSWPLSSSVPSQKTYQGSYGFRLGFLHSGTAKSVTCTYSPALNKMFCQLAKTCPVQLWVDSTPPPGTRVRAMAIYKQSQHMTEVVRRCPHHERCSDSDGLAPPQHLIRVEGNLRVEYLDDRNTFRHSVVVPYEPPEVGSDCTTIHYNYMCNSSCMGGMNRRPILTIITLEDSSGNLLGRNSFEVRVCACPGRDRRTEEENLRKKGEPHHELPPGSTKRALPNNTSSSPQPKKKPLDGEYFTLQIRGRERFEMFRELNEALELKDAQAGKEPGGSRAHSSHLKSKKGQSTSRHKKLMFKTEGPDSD

Assay [8] in a line: BSK_3C_TissueFactor: BioMAP Diversity Plus: 3C Assay for Tissue Factor Biomarker Activity (AID 2282997). Conditions: BioMAP 3C HUVEC, tissue factor biomarker readout; actives raise or lower the signal. An outline of the steps:
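HUVEC were treated 24 h, then surface tissue factor measured by ELISA and fitted bidirectionally against DMSO. Parallel SRB total-protein staining assessed overt cytotoxicity at the same time point.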

Assay [9] in a line: BSK_3C_uPAR: BioMAP Diversity Plus: 3C Assay for Urokinase-type plasminogen activator receptor (uPAR) Biomarker Activity (AID 2282998). Particulars: BioMAP 3C HUVEC, uPAR biomarker ELISA; actives raise or lower the signal. In short, it runs like this:
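Endothelial primary cells of human umbilical vein origin received test chemical; 24 h later uPAR was assayed by ELISA. Fitting was bidirectional, DMSO as negative control.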
(In an ELISA, binding on a coated surface is turned into a signal by an enzyme label.)

Assay [10] can be described thus: BSK_3C_VCAM1: BioMAP Diversity Plus: 3C Assay for Vascular cell adhesion molecule 1 (VCAM1) Biomarker Activity (AID 2282999). Conditions: BioMAP 3C HUVEC, VCAM1 ELISA, cytokine-stimulated; actives raise or lower the signal. An outline of the steps: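 Endothelial cells from human umbilical vein are treated with test chemical. At 24 h, VCAM-1 is measured by ELISA, and responses in either direction are fitted relative to DMSO.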

Sequence of Myc proto-oncogene protein (Homo sapiens) (P01106 whole entry, looked up): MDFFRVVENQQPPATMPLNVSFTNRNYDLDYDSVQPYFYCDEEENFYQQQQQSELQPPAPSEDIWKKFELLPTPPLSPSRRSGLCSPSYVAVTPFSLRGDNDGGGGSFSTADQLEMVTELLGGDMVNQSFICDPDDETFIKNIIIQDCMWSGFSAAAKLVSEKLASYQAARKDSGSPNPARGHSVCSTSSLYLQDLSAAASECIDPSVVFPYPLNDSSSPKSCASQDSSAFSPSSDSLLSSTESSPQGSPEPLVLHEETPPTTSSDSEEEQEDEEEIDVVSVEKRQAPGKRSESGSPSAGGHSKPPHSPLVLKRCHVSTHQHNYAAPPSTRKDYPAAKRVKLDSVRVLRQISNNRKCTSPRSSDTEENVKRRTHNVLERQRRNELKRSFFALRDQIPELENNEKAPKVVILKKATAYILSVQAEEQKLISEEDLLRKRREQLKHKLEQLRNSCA
Sequence of Nuclear respiratory factor 1 (Homo sapiens) (Q16656 whole entry, looked up): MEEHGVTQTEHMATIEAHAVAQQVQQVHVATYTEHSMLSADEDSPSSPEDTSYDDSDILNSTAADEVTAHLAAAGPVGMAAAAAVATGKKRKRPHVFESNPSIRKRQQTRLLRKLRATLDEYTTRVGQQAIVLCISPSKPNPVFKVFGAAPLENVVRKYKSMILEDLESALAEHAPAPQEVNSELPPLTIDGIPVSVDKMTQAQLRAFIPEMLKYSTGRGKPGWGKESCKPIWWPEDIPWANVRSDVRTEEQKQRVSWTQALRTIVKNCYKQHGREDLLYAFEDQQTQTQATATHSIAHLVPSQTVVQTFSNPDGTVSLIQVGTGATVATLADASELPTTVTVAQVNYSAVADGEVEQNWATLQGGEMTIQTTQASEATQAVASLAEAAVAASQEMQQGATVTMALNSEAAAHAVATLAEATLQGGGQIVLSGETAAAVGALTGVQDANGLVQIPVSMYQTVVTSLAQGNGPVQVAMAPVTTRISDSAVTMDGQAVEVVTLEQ

Take `CCCCOC(=O)C(C)OC(=O)CCC` (stereo not given): the outcome in assay [1], in assay [2], in assay [3], in assay [4], in assay [5] and in [6] was inactive. Also, in [7], the molecule was classed as inactive.
As a reminder, the AC50 is the concentration at which the activity in the assay is half-maximal. For the molecule `CCCCCc1cccc(=O)o1`, the molecule was called inactive in assay [1], in [2], in assay [3], in assay [4], in assay [6] and in assay [7]. The AC50 in assay [5] is 41.5 µM (active).
`CCCCCC1CCC(=O)O1` (stereo not given): the molecule was called inactive in assay [1], in [2], in assay [3], in assay [4], in assay [5] and in assay [7].
Regarding `COc1ccc(OC)cc1`, the result in assay [1], in [2], in assay [3], in assay [4], in [5] and in assay [6] was inactive. Moreover, the molecule was classed as inactive in assay [7].
In the case of `CCCCCCCCSCc1cc(C)c(O)c(CSCCCCCCCC)c1`, the result in [1], in [2], in assay [3], in [4], in [5] and in [6] was inactive. Moreover, the molecule was classed as inactive in [7].
As for `CN(C)CCC=C1c2ccccc2CCc2ccccc21`, the molecule was called inactive in [1], in [2] and in assay [3]. In addition, the concentration at half-maximal activity (AC50) in [4] is 13.4 µM (active); in assay [5] it was 33.4 µM (active); in assay [6], 24.6 µM (active); in assay [7], 23.1 µM (active).
As for `CC(C)COC(=O)c1ccccc1`, the result in assay [1], in [2], in [3], in [4], in assay [5] and in [7] was inactive.
As to `CCCc1ccc(O)cc1`, the molecule was called inactive in [1], in [2], in assay [3], in assay [4], in [6] and in assay [7]. Further, the concentration at half-maximal activity (AC50) in [5] is 36 µM (active).
Regarding `CCC(C)(C)C1CCC(=O)CC1`, the molecule was called inactive in assay [1], in assay [2], in [3], in [4], in assay [5] and in assay [6]. In addition, the call in assay [7] was inactive.
`CCC(=O)OCC=Cc1ccccc1`: the result in assay [1], in assay [2], in assay [3], in assay [4], in assay [6] and in assay [7] was inactive. The result in assay [8] and in [10] was inactive. Further, the AC50 in [5] was 36.3 µM (active); in assay [9] it was 20 µM (active).
Regarding `CC(C)(C)c1cccc(O)c1`, the outcome in assay [1], in assay [2], in assay [3], in assay [4], in assay [5] and in assay [6] was inactive. Moreover, the result in assay [7] and in assay [10] was inactive. Moreover, the AC50 in assay [9] was 0.016 µM (active).
Consider `CCCCC1CCCCC(=O)O1` (stereo not given), for which the call in assay [1], in [2], in assay [3], in [4], in assay [5] and in assay [6] was inactive. In addition, in assay [7], the outcome was inactive.
`CC(=O)OC(C)(C)C`: the molecule was classed as inactive in assay [1], in assay [2], in assay [3], in assay [4], in assay [5] and in assay [6]. In addition, in [7], the outcome was inactive.
On to `O=C(O)c1cccc(Cl)n1`, for which the outcome in [1], in assay [2], in assay [3], in assay [4], in assay [5] and in assay [6] was inactive. In addition, the molecule was classed as inactive in assay [7].
As for `CCCCN(CCO)CCO`, the outcome in [1], in assay [2], in assay [3], in assay [4], in [5] and in assay [6] was inactive. Also, the molecule was called inactive in assay [7], in [9] and in [10].
`CC1(C)CC(=O)CC(C)(C)N1`: the outcome in assay [1], in assay [2], in assay [3], in assay [4], in [5] and in [6] was inactive. For the same molecule, the result in assay [7] was inactive.
As for `COc1ccc2[nH]cc(CCNC(C)=O)c2c1`, the molecule was called inactive in assay [1], in assay [2], in [3], in assay [4], in assay [6] and in [7].
In the case of `CCC(=O)OC/C=C(\C)CCC=C(C)C`, the outcome in [1], in assay [2], in assay [3], in assay [4], in assay [5] and in [7] was inactive.
As for `CC(C)=CCCC(C)=CC(=O)O`, the molecule was classed as inactive in assay [1], in assay [2], in [3], in assay [4], in assay [6] and in [7].
On to `[Cl][Dy]([Cl])[Cl]`, for which the molecule was called inactive in assay [1], in assay [2], in assay [3], in [4], in assay [6] and in assay [7].
With `CC(=O)CCC(=O)O`, the outcome in assay [1], in [2], in assay [3] and in assay [5] was inactive.
As for `O=S1(=O)CC(Cl)(Cl)C(Cl)(Cl)C1`, the call in assay [1], in [2], in assay [3] and in [4] was inactive. The half-maximal activity concentration (AC50) in assay [5] is 0.485 µM (active); in assay [7], 2.67 µM (active); in assay [9] it was 0.695 µM (active); in assay [10], 0.618 µM (active).
`CCOC(=O)CC(C)C`: the molecule was classed as inactive in assay [1], in [2], in assay [3] and in [5].
Regarding `c1ccc2scnc2c1`, the molecule was called inactive in assay [1], in assay [2], in assay [3], in [4], in assay [6] and in assay [7].
For the molecule `CC(=O)OC/C=C(C)/C=C/C=C(C)/C=C/C1=C(C)CCCC1(C)C`, the AC50 in assay [1] was 167 µM (active); in assay [4], 39.8 µM (active); in [7] it was 146 µM (active). Besides, the outcome in assay [2], in assay [3] and in assay [6] was inactive.
For `CC(=N[Si](C)(C)C)O[Si](C)(C)C`, the call in assay [1], in assay [2], in assay [3], in [4], in [5] and in [7] was inactive.
For the molecule `CCNC(=S)NCC`, the molecule was called inactive in assay [1], in [2], in assay [3], in assay [4], in assay [6] and in assay [7].
As to `C=C(C)C(N)=O`, the molecule was classed as inactive in [1], in [2], in assay [3], in assay [4], in assay [7] and in assay [9]. Besides, the outcome in assay [10] was inactive.
`CCCCOCCOCCOCCO`: the molecule was classed as inactive in assay [1], in [2], in assay [3], in assay [4], in assay [5] and in assay [7].
On to `CC1=CC[C@@H]2C[C@H]1C2(C)C`, for which the molecule was classed as inactive in assay [1], in assay [2], in assay [3], in [4] and in [6].
For the molecule `C=C1CC[C@H]2O[C@]2(C)CC[C@@H]2[C@@H]1CC2(C)C`, the molecule was called inactive in [1], in assay [2], in [3], in assay [4], in assay [6] and in assay [7].
